Consider 10 compounds from ChEMBL document CHEMBL1961873, “Compounds: GSK PKIS; Assays: Nanosyn kinase panel” (2012).

For experiment [1], the target named is T1, Tyrosine-protein kinase receptor TYRO3 (Homo sapiens) (UniProt Q06418).
T1 sequence (whole entry): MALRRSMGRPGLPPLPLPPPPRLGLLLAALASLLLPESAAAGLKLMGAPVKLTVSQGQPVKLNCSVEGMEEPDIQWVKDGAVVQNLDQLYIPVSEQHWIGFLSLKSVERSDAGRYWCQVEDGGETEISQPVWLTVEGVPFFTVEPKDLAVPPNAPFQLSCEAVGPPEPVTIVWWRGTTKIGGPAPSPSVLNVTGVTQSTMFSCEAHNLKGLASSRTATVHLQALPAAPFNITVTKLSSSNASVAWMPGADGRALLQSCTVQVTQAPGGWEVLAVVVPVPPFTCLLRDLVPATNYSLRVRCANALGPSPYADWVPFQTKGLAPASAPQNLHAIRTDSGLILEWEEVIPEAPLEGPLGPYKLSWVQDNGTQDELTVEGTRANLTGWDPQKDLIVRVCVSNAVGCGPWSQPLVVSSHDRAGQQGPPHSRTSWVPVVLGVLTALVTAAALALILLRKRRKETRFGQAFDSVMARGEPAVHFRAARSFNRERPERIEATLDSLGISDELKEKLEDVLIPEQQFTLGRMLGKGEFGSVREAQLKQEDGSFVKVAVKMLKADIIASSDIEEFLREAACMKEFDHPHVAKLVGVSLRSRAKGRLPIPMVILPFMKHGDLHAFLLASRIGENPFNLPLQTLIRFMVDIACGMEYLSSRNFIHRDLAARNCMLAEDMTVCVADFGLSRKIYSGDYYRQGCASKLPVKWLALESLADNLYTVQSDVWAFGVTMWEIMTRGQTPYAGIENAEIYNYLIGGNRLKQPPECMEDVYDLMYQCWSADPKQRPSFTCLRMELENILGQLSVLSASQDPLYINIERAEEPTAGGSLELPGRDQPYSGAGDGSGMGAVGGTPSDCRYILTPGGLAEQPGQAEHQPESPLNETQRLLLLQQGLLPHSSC
As to conditions: at 1 µM.

In experiment [2] the target is Tyrosine-protein kinase Yes (Homo sapiens) (UniProt P07947). As to conditions: at 0.1 µM.
Chain of Tyrosine-protein kinase Yes (Homo sapiens) (P07947 2-543 limits assumed): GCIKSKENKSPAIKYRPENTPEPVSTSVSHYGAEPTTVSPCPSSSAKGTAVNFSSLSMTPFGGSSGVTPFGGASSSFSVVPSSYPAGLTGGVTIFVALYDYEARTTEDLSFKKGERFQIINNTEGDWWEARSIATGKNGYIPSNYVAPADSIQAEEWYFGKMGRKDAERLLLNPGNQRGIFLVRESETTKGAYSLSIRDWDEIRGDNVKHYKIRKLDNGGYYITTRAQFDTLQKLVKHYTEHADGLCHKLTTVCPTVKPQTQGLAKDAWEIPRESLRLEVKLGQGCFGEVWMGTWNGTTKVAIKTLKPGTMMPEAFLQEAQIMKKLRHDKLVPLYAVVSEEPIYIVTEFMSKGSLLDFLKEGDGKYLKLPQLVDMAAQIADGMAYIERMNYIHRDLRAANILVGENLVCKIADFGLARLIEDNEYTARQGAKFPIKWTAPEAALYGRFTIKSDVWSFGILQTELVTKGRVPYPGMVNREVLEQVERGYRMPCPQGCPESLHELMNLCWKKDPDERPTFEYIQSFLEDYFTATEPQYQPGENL
Experiment [3] shares this target. To be noted: at 1 µM.
For experiment [4], the target named is T2, Tyrosine-protein kinase ZAP-70 (Homo sapiens) (UniProt P43403).
T2 sequence (whole entry): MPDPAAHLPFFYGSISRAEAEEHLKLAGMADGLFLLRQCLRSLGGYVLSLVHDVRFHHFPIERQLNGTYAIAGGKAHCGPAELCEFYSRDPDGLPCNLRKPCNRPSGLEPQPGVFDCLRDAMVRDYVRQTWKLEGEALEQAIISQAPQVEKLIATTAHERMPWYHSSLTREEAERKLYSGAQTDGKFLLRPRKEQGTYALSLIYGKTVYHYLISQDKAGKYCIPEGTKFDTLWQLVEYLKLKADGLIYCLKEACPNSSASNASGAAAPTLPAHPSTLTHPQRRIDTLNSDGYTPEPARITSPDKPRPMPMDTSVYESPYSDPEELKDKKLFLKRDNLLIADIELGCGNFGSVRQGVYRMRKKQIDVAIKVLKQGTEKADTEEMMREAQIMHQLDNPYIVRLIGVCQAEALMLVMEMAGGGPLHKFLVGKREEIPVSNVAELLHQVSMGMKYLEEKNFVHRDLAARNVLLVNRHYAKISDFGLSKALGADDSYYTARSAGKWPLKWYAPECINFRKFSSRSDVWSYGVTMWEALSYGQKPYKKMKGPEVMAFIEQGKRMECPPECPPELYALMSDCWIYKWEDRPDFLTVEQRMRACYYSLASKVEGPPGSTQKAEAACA
As to conditions: at 0.1 µM.

The target of experiment [5] is T2, Tyrosine-protein kinase ZAP-70 (Homo sapiens). As to conditions: at 1 µM.
Experiment [6] has as its target Serine/threonine-protein kinase B-raf (Homo sapiens) (UniProt P15056). To be noted: at 0.1 µM.
The target is the same in experiment [7]. To be noted: at 1 µM.
Experiment [8] deals with Serine/threonine-protein kinase B-raf (Homo sapiens), P15056 [V600E]. To be noted: at 0.1 µM.
Chain of Serine/threonine-protein kinase B-raf (Homo sapiens), P15056 [V600E] (P15056 whole entry V600E): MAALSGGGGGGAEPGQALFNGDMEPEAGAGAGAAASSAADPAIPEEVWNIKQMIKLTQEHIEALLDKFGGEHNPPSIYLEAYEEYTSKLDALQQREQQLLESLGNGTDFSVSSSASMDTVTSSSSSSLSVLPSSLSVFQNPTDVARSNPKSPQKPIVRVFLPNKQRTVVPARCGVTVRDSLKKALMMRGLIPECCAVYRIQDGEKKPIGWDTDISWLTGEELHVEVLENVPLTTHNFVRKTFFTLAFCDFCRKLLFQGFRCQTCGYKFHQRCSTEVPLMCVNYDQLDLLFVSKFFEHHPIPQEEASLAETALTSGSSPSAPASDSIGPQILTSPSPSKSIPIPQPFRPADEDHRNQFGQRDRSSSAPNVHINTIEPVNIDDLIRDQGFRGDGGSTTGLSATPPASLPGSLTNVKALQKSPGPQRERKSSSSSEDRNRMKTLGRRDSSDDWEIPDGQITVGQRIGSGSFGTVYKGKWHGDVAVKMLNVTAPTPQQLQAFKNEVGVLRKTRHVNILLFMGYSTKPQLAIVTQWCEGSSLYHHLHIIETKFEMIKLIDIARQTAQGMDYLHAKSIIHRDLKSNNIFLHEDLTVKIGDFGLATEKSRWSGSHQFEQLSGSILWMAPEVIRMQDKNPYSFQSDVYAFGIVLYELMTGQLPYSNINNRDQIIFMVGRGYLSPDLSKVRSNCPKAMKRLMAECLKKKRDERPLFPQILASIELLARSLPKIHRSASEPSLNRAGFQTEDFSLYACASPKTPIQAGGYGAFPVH
Experiment [9] shares this test system. As to conditions: at 1 µM.
Experiment [10] has as its target RAF proto-oncogene serine/threonine-protein kinase (Homo sapiens) (UniProt P04049). To be noted: at 0.1 µM.
Experiment [11] shares this target. To be noted: at 1 µM.
Experiment [12] has as its target T3, Interleukin-1 receptor-associated kinase 4 (Homo sapiens) (UniProt Q9NWZ3).
T3 sequence (whole entry): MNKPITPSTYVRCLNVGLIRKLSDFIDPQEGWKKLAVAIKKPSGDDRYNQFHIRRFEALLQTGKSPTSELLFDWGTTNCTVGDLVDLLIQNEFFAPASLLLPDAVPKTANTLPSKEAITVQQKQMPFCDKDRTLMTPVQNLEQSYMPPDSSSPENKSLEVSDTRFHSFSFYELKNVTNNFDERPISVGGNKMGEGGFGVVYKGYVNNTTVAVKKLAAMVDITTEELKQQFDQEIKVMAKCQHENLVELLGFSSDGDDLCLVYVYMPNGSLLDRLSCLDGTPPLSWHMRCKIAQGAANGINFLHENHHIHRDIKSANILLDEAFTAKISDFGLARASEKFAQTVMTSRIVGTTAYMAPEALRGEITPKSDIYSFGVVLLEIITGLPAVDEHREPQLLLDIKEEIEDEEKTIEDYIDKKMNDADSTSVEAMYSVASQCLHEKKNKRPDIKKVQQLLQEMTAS
To be noted: at 0.1 µM.

In experiment [13] the target is T3, Interleukin-1 receptor-associated kinase 4 (Homo sapiens). As to conditions: at 1 µM.
Experiment [14] has as its target Leucine-rich repeat serine/threonine-protein kinase 2 (Homo sapiens) (UniProt Q5S007). As to conditions: at 0.1 µM.
For experiment [15] the target is unchanged. As to conditions: at 1 µM.
Experiment [16] deals with Leucine-rich repeat serine/threonine-protein kinase 2 (Homo sapiens), Q5S007 [G2019S]. As to conditions: at 0.1 µM.
Chain of Leucine-rich repeat serine/threonine-protein kinase 2 (Homo sapiens), Q5S007 [G2019S] (Q5S007 whole entry G2019S): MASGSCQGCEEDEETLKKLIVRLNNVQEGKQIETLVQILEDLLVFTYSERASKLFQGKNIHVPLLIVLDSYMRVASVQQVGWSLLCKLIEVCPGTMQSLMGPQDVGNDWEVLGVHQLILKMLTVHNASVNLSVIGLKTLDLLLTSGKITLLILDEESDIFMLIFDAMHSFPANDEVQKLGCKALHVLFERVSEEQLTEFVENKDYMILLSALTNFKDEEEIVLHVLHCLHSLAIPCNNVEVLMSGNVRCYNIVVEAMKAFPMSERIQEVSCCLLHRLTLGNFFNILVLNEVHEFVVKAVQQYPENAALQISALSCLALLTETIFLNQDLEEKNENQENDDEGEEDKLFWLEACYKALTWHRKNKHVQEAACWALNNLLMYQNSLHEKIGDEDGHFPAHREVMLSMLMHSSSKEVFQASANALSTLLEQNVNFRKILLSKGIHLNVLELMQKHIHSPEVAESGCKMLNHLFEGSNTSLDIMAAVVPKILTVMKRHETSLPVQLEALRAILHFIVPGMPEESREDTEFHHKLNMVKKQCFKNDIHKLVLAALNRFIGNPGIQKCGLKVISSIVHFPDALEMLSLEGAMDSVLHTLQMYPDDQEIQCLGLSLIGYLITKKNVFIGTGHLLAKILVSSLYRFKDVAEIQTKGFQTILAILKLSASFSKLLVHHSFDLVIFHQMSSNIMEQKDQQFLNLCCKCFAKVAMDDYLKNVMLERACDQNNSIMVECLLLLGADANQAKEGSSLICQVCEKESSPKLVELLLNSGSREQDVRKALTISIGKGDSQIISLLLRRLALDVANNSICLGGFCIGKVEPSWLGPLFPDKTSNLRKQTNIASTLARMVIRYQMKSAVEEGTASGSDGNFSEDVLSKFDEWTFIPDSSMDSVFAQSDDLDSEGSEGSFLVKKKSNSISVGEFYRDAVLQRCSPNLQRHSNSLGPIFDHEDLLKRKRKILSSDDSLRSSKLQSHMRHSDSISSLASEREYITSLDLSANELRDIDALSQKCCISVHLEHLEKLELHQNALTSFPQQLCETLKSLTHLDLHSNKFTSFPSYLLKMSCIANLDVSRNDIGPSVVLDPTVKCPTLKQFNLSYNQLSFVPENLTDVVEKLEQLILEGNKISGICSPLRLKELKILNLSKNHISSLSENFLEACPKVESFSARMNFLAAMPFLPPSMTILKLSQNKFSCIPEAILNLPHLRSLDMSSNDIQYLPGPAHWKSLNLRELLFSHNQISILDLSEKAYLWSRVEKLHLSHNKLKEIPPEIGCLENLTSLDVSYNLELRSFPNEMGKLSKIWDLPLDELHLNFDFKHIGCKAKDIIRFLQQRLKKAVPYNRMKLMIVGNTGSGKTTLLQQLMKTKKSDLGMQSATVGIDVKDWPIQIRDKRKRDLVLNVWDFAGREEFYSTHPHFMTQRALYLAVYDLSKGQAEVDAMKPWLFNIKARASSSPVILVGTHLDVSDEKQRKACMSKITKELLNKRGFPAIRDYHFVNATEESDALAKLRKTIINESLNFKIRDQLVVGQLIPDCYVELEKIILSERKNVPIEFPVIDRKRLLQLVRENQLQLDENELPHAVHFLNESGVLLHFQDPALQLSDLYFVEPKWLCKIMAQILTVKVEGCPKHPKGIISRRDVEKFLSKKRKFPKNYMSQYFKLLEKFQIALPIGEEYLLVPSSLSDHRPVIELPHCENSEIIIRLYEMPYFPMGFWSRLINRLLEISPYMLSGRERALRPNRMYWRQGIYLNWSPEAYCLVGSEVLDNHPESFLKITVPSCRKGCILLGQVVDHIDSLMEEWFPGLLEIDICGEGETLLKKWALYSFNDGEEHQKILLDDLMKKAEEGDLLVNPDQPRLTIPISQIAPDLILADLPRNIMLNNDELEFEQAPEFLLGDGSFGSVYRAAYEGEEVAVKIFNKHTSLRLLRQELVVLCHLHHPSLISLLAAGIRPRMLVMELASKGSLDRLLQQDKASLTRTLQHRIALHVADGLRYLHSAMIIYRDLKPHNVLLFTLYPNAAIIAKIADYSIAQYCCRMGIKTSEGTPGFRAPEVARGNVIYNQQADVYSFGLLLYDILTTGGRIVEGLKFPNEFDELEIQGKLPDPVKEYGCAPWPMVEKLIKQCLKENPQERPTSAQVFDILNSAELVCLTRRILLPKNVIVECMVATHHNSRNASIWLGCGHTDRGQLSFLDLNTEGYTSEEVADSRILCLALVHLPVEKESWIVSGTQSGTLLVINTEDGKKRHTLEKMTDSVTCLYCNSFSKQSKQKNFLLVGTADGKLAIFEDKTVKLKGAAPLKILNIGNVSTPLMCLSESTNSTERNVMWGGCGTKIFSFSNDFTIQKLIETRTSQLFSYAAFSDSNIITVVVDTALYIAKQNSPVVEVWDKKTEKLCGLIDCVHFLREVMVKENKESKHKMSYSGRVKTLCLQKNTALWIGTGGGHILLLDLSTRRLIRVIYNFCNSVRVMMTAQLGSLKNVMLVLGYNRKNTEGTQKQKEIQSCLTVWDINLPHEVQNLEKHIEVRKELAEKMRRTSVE
For experiment [17] the test system is unchanged. To be noted: at 1 µM.

Chain of Serine/threonine-protein kinase B-raf (Homo sapiens) (P15056 whole entry): as the sequence (P15056 whole entry V600E) above, with E600V counted along it
Chain of Leucine-rich repeat serine/threonine-protein kinase 2 (Homo sapiens) (Q5S007 whole entry): as the sequence (Q5S007 whole entry G2019S) above, with S2019G counted along it
Chain of RAF proto-oncogene serine/threonine-protein kinase (Homo sapiens) (P04049 whole entry): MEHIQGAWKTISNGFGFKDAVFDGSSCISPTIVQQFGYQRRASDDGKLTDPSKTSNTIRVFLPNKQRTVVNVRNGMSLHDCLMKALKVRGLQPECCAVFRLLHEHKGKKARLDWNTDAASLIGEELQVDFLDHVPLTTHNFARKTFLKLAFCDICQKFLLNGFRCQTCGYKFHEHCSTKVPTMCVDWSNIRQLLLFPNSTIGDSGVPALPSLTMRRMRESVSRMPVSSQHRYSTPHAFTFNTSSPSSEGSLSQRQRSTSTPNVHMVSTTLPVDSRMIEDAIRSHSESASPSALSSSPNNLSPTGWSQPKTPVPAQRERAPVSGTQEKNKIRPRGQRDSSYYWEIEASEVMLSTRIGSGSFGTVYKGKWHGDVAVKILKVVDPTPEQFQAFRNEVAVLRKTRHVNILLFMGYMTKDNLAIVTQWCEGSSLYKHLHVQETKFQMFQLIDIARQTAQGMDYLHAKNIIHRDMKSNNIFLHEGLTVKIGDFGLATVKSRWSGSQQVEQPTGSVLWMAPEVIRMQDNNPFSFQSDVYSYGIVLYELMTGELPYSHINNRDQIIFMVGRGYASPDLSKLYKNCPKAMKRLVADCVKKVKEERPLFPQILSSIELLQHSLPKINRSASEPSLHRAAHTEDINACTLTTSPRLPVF

In the case of `COc1ccc2ncn(-c3cc(O[C@H](C)c4ccccc4Cl)c(C(N)=O)s3)c2c1`, the inhibition is 3.45% in experiment [1]; 1.1% in experiment [2]; 0.5% in experiment [3]; -4.58% in experiment [4]; 0.58% in [5]; 5.68% in [6]. Also, the inhibition in experiment [7] worked out at 4.96%; in [8], 3.17%; in [9], 3.29%; in [10] it was 0.5%; in experiment [11], 0.5%; in experiment [12], 1.46%. In addition, the inhibition in experiment [13] was 1.82%; in experiment [14], -2.19%; in [15], 9.87%; in experiment [16], 2.01%; in experiment [17], 20.2%.

For `O=C(NCC1CC1)c1ccc(-c2cccc(C(=O)NC3CC3)c2)cc1`, the inhibition in [1] was 0.81%; in experiment [2] it was -0.02%; in experiment [3], -2.38%; in experiment [4] it was 1.15%; in [5] it was 1.3%; in experiment [6], 3.46%. The inhibition in experiment [7] is 3.07%; in [8] it was 1.59%; in [9], 1.43%; in experiment [10], 5.36%; in experiment [11] it was 7.69%; in experiment [12], -3.46%. The inhibition in [13] was 0.85%; in experiment [14], 3.26%; in experiment [15] it was 6.31%; in experiment [16] it was 1.46%; in experiment [17], 5.03%.

Consider `O=C1Nc2ccc(I)cc2C1=Cc1cc(Br)c(O)c(Br)c1`, for which the inhibition in experiment [1] worked out at 3.68%; in [2], 2.36%; in [3], 4.8%; in [4] it was 3.85%; in [5], 5.52%; in [6], 6.02%. Moreover, the inhibition in [7] is 15%; in experiment [8], 4.33%; in [10], 8.31%; in experiment [11], 11.3%; in [12], 1.47%; in experiment [13] it was 2.1%. The inhibition is 19.2% in experiment [14], 71.9% in experiment [15], 37.4% in experiment [16] and 78% in [17].

In the case of `CN(C)CCOc1ccc(-c2cc(-c3ccc4c(c3)CCC4=NO)c(-c3ccncc3)o2)cc1`, the inhibition in experiment [1] is 2.92%; in experiment [2] it was 2.18%; in experiment [3], 9.45%; in experiment [4], -2.95%; in [5] it was 0.13%; in [6] it was 48.5%. In addition, the inhibition in [7] was 85%; in [8], 56.3%; in [9], 86.2%; in experiment [10], -4.4%; in [11], 39.8%; in experiment [12] it was -0.42%. The inhibition is 0.12% in experiment [13]; 1.03% in experiment [14]; 3.55% in experiment [15]; 1.85% in experiment [16]; 2.48% in experiment [17].

Consider `O=C(Nc1n[nH]c2cc(-c3cc(F)ccc3F)ccc12)C1CC1`, for which the inhibition in experiment [1] is 11.7%; in experiment [2] it was 2.25%; in [3] it was 8.92%; in experiment [4], 0.04%; in experiment [5] it was -0.4%; in experiment [6] it was 5.1%. The inhibition was 7.61% in experiment [7]; 5.62% in [8]; 6.3% in experiment [9]; -1.79% in experiment [10]; -0.98% in experiment [11]; 2.21% in experiment [12]. Further, the inhibition in experiment [13] was determined as 1.18%; in experiment [14], 2.33%; in experiment [15] it was 3.26%; in experiment [16], 1.81%; in experiment [17] it was 6.24%.

As for `C[C@@H](Oc1cc(-n2cnc3ccc(OC4CCN(C)CC4)cc32)sc1C(N)=O)c1ccccc1Cl`, the inhibition was 4.84% in experiment [1]; -0.81% in experiment [2]; 3.04% in experiment [3]; -2.84% in experiment [4]; -1.32% in [5]; 5.72% in experiment [6]. Also, the inhibition in experiment [7] was 7.68%; in [8], 4.5%; in experiment [9], 3.24%; in experiment [10], 2.09%; in experiment [11], 0.92%; in experiment [12], 1.54%. Besides, the inhibition in experiment [13] was 3.69%; in experiment [14] it was -3.8%; in [15] it was 6.57%; in experiment [16], -1.8%; in [17] it was 13.5%.

Take `COc1ccc(-c2ccc3c(NC(=O)C4CC4)n[nH]c3n2)cc1`: the inhibition in experiment [1] is 21.7%; in experiment [2] it was 2.13%; in [3] it was 8.75%; in [4], 0.8%; in [5], -3.24%; in [6] it was 3.14%. Besides, the inhibition in experiment [7] is 2%; in experiment [8], 3.73%; in experiment [9], 1.97%; in experiment [10] it was -1.88%; in [12], 2.75%; in [13], 0.45%. The inhibition in experiment [14] was 1.6%; in experiment [15], 5.11%; in [16], 2.17%; in [17], 3.39%.

On to `COc1cc(Nc2ncc3c(C)nc(-c4cccc(C(F)(F)F)c4)n3n2)cc(OC)c1OC`, for which the inhibition in [1] worked out at 10.6%; in experiment [2], 11.6%; in experiment [3] it was 42.7%; in experiment [4] it was 1.78%; in experiment [5], 2.75%; in experiment [6], 5.44%. The inhibition in [7] was 14.8%; in [8], 5.48%; in experiment [9], 13.2%; in experiment [10], 3.02%; in [11], -2.3%; in experiment [12] it was -2.83%. Besides, the inhibition came to 1.37% in experiment [13]; 8.04% in [14]; 17.4% in [15]; 11.1% in [16]; 39.6% in experiment [17].

Consider `COc1cc2ncn(-c3cc(OCCc4ccccc4)c(C(N)=O)s3)c2cc1OC`, for which the inhibition in experiment [1] was determined as 0.83%; in [2], 1.03%; in experiment [3], 4.7%; in experiment [4] it was 0.43%; in experiment [5], 0.59%; in [6], 3.24%. In addition, the inhibition in experiment [7] is 3.36%; in experiment [8] it was 3.25%; in experiment [9], 3.42%; in [10], 0.38%; in experiment [11], -9.47%; in experiment [12], 2.95%. The inhibition amounted to 0.72% in [13]; 4.52% in experiment [14]; 10.8% in experiment [15]; 6.42% in experiment [16]; 32.5% in experiment [17].

Consider `CN(C)CCCNc1nccc(-c2c(-c3ccc(F)cc3)nn3cc(C(F)(F)F)ccc23)n1`, for which the inhibition in [1] is 1.35%; in experiment [2] it was 0.79%; in experiment [3], -0.45%; in [4], -2.33%; in [5] it was -4.78%; in experiment [6], 2.11%. For the same compound, the inhibition in experiment [7] is 2.24%; in experiment [8], 2.52%; in [9] it was 2.19%; in [10], 3.17%; in experiment [11], 0.11%; in experiment [12], -2.77%. Further, the inhibition is 1.66% in experiment [13]; -2% in experiment [14]; 1.95% in [15]; -0.33% in experiment [16]; 2.73% in experiment [17].

As a reminder, the inhibition is the change of the read-out against control, counted positive when it falls.
